According to the supplement of paper PMC7057948, “A genome-wide approach for identification and characterisation of metabolite-inducible systems” (Nature Communications, 2020):

Experiments:
Assay in all cases: relative induction of RFP reporter vs primary effector (background-corrected); higher = stronger activation of the biosensor
Settings in all cases: inducer concentration 5 mM; 6 h; Cupriavidus necator H16; minimal medium + 0.4% gluconate
[1] = system: AcoR/P_H16_RS19445 acetoin biosensor (pEH052)
Method: (§1)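 C. necator H16 strains, each carrying one of 21 transcription factor/inducible promoter–mRFP biosensor plasmids, were grown in minimal medium in 96-well plates (robotic platform). Each was exposed to 46 structurally or metabolically related compounds at 5 mM at 30 °C. OD-normalised RFP fluorescence was read 6 h later and expressed as relative induction (%) = 100 × (FL compound − FL uninduced)/(FL primary inducer − FL uninduced); mean of n=4.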

[2] = system: AraC/P_araBAD L-arabinose biosensor (pEH176)
Method: as §1

[3] = system: BenM/P_H16_RS09790 benzoate biosensor (pEH148)
Method: as §1

[4] = system: FdsR/P_H16_RS03165 formate biosensor (pEH134)
Method: as §1

[5] = system: GabR/P_H16_RS23655 GABA biosensor (pEH256)
Method: as §1

[6] = system: HpdR/P_H16_RS18295 3-hydroxypropanoate biosensor (pEH010)
Method: as §1

[7] = system: KynR/P_H16_RS14030 L-kynurenine biosensor (pEH136)
Method: as §1

[8] = system: NahR/P_H16_RS08125 salicylate biosensor (pEH042)
Method: as §1

[9] = system: OapR/P_H16_RS01330 beta-alanine biosensor (pEH147)
Method: as §1

[10] = system: PcaQ/P_H16_RS30145 3,4-dihydroxybenzoate biosensor (pEH161)
Method: as §1

[11] = system: PhgR/P_H16_RS05530 phenylglyoxylate biosensor (pEH155)
Method: as §1

[12] = system: PhhR/P_H16_RS18365 L-phenylalanine biosensor (pEH137)
Method: as §1

[13] = system: SauR/P_H16_RS13695 sulfonatoacetate biosensor (pEH157)
Method: as §1

[14] = system: TtdR/P_H16_RS10665 tartrate biosensor (pEH083)
Method: as §1

[15] = system: XdhR/P_H16_RS05055 xanthine biosensor (pEH154)
Method: as §1

[16] = system: heterologous inducible system pEH002 (rhamnose/acrylate/cumate/itaconate set)
Method: as §1

[17] = system: heterologous inducible system pEH020 (rhamnose/acrylate/cumate/itaconate set)
Method: as §1

[18] = system: heterologous inducible system pEH040 (rhamnose/acrylate/cumate/itaconate set)
Method: as §1

[19] = system: heterologous inducible system pEH086 (rhamnose/acrylate/cumate/itaconate set)
Method: as §1
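Also: RFP excited at 585 nm with emission read at 620 nm, culture medium blanks subtracted from fluorescence and absorbance prior to normalisation.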

Row | SMILES | relative induction of RFP reporter [1] [%] | relative induction of RFP reporter [2] [%] | relative induction of RFP reporter [3] [%] | relative induction of RFP reporter [4] [%] | relative induction of RFP reporter [5] [%] | relative induction of RFP reporter [6] [%] | relative induction of RFP reporter [7] [%] | relative induction of RFP reporter [8] [%] | relative induction of RFP reporter [9] [%] | relative induction of RFP reporter [10] [%] | relative induction of RFP reporter [11] [%] | relative induction of RFP reporter [12] [%] | relative induction of RFP reporter [13] [%] | relative induction of RFP reporter [14] [%] | relative induction of RFP reporter [15] [%] | relative induction of RFP reporter [16] [%] | relative induction of RFP reporter [17] [%] | relative induction of RFP reporter [18] [%] | relative induction of RFP reporter [19] [%]
1 | N[C@@H](Cc1c[nH]c2ccccc12)C(=O)O [L-tryptophan] | -1.3 | 0.00791 | -0.0226 | 34.8 | -1.31 | -0.00554 | 65.7 | 0.00282 | -0.39 | -0.161 | -0.235 | 1.21 | 0.0508 | -0.293 | -0.684 | 0.00955 | -1.17 | -1.03 | -0.228
2 | O=c1cc[nH]c(=O)[nH]1 [uracil] | -0.264 | -0.0292 | -0.0102 | 2.09 | 0.468 | 0.292 | 1.02 | 0.0235 | 0.971 | -0.0843 | -0.376 | 0.347 | -0.0169 | -0.0341 | 0.952 | 0.0212 | 0.742 | -0.00512 | 0.875
3 | O=C(O)C[C@H](O)C(=O)O [L-malate] | -0.197 | 0.0102 | -0.00804 | 15.3 | -2.18 | 0.127 | 0.34 | 0.0296 | 0.168 | 0.148 | -0.316 | 0.413 | -0.0175 | 1.58 | 0.88 | 0.00418 | -0.286 | -0.274 | 0.726
4 | O=S(=O)(O)CCO [isethionate] | -1.41 | -0.00384 | -0.0202 | -5.83 | -2.12 | -0.0757 | 0.0938 | 0.0152 | -0.424 | 6.61 | -0.518 | -0.0754 | 1.56 | 2.47 | -0.627 | 0.0178 | -1.34 | -1.22 | -0.0664
